The structures appear in SMILES notation. Results filed as inconclusive are left out. The source made the active and inactive calls. Calls come from the whole dose curve; as a rule, active = well fitted activation curve with a large enough effect; inconclusive = small, poorly fitted or top-dose-only effect; inactive = no such curve, though single readings can be large or run the other way.
Potency is the fitted concentration of half-maximal effect.

The target in the assay is Relaxin receptor 1 (Homo sapiens) (UniProt Q9HBX9). Kind of assay: qHTS Assay for Agonists of the Relaxin Receptor RXFP1: THP1 Hit Validation.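 For activation: 0% = buffer alone basal and 100% = 29 nM porcine relaxin.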 Note: nearly all actives have a fitted effect of over 60% in size. The note with it: THP1-RXFP1 cells, cAMP TR-FRET, 30 min; series mostly up to 115 µM; activation: at the top concentration. The procedure, abridged: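 THP1 cells stably expressing RXFP1, treated 30 min at 37 C with compounds alongside PDE4 inhibitor Ro 20174. cAMP read by HTRF TR-FRET after lysis; normalized to buffer and 29 nM porcine relaxin; EC50 from Hill fits.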
Sequence of Relaxin receptor 1 (Homo sapiens) (Q9HBX9 whole entry, looked up): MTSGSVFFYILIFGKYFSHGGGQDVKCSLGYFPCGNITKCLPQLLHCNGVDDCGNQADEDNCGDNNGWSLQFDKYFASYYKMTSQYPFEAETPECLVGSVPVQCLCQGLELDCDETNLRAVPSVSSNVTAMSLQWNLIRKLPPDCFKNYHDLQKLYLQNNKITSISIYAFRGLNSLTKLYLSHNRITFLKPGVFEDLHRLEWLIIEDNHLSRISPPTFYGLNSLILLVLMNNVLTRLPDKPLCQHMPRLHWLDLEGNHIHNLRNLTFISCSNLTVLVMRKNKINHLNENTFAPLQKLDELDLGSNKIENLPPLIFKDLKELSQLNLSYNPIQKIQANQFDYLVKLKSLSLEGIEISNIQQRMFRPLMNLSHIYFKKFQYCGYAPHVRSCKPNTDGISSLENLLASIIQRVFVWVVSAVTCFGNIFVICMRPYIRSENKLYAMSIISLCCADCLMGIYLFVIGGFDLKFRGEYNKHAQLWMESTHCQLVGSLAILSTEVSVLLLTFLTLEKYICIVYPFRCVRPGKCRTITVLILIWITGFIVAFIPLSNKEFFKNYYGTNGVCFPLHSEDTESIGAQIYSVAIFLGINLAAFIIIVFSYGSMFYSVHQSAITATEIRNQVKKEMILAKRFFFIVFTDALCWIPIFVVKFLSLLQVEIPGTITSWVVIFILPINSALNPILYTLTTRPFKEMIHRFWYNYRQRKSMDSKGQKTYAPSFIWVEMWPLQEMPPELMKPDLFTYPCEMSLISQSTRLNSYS
On to `Cc1cc2nc3ccc(=[N+](C)C)cc-3sc2cc1N`, for which the “activation” value is -52.7% (inactive). `O=C(Nc1cc(S(=O)(=O)N2CCOCC2)ccc1N1CCOCC1)c1cn2ccccc2n1`: the Potency was 8.7 µM (active). Regarding `O=C(Nc1ccccc1C(=O)N1CCCCC1)c1ccco1`, the “activation” value is 1.27% [at 125 µM] (inactive).

`O=C(Nc1ccccc1C(=O)Nc1ccc(F)cc1)c1ccco1`: the “activation” value is 2.44% [at 125 µM] (inactive). For the compound `O=C(O)c1cc(-c2ccco2)nc2ccc(Br)cc12`, the Potency was 19.4 µM (active). For `CCn1c(=O)c2cc(C(=O)Nc3cccc(C(C)=O)c3)sc2c2ccccc21`, the “activation” value is -31% (inactive). Turning to `c1ccc(-c2nnc(-c3ccccn3)c(-c3ccccn3)n2)nc1`, the “activation” value was -1.89% (inactive). As to `CC1(C(=O)Nc2nc3ccccc3s2)CC1(Br)Br` (stereo not drawn), the “activation” value is 4.93% (inactive). Take `CC1(C)Cc2nc3sc4c(SCC(=O)NC(c5ccccc5)c5ccccc5)ncnc4c3cc2CO1`: the Potency was 3.88 µM (active). Regarding `CCN(CC)S(=O)(=O)c1ccc(N2CCOCC2)c(NC(=O)c2cccc(C#N)c2)c1`, the Potency was 27.5 µM (active). With `O=[N+]([O-])c1cc2c(c(CSc3nnc4ccccn34)c1)OCOC2`, the Potency was 13.8 µM (active). On the same count and under the same terms, the same measure for `CCOC(=O)CCCCC(=O)c1[nH]c(=O)[nH]c1CSc1nnc2c3cc(Br)ccc3n(C)c2n1`: 8.68 µM (active). As for `Cc1cccc2cc(C#N)c(SCC(=O)NCc3cccs3)nc12`, the Potency was 19.4 µM (active). For `Nc1ncnc2c1ncn2C1OC(CO)C(O)C1O` (stereo not drawn), the “activation” value was 5.01% (inactive). For `NC(=S)c1cc2ccc(O)cc2oc1=O`, the Potency is 4.88 µM (active). On the same count and under the same terms, for `CC1(C)Cc2c(sc3c2c2ncnn2c2nnc(SCC(=O)NCc4ccco4)n32)CO1` the value was 5.49 µM (active); for `COc1ccc(Cl)cc1-c1n[nH]c(=S)o1`, 6.15 µM (active).

As to `Cc1ccc(CN(C)C(=O)c2ccc3c(c2)NC(=O)CS3)o1`, the “activation” value was -37.7% (inactive). Regarding `CN1C(=O)c2ccc(C(=O)Nc3ccc(Br)cn3)cc2C1=O`, the Potency was 21.8 µM (active). `Cc1ccccc1NC(=O)c1ccccc1NC(=O)c1ccco1`: the “activation” value is 5.35% [at 125 µM] (inactive). For `O=C(Nc1cccc(C(F)(F)F)c1)c1ccccc1NC(=O)C1CCCCC1`, the Potency result is “inactive”. Consider `Nc1cc2ccncc2c2ccccc12`, for which the “activation” value was -2.54% (inactive). Consider `O=C(Nc1ccccc1)c1ccccc1NC(=O)C1CCCCC1`, for which the “activation” value was -4.77% [at 125 µM] (inactive). For `COC(=O)c1c(N2C(=O)CC(Sc3ncccc3C(=O)O)C2=O)sc(C)c1C` (stereo not drawn), the “activation” value was -8.48% (inactive).

Regarding `CC[n+]1ccc(/C=C/c2ccc(N(C)C)cc2)c2ccccc21`, the “activation” value was -48.4% (inactive). On to `O=C(O)CNC(=O)c1ccccc1NC(=O)c1ccco1`, for which the “activation” value was -4.65% [at 125 µM] (inactive). Take `CC(C)n1cnc2c(N(C)c3cccc(Cl)c3)nc(N(CCO)CCO)nc21`: the “activation” value was -3.44% (inactive). Turning to `Cc1cccc(C(=O)Nc2ccccc2C(=O)NCc2ccco2)c1`, the “activation” value is -5.04% [at 125 µM] (inactive). For the compound `Nc1nnc(CC(=O)N/N=C/c2ccc(-c3ccc(Cl)cc3Cl)o2)s1`, the “activation” value is 4.21% (inactive).

Regarding `CCOP1(=O)OCC2OC(n3cnc4c(N)ncnc43)C(O)C2O1` (stereo not drawn), the Potency was 8.7 µM (active). For the compound `CCN(c1ccccc1)S(=O)(=O)c1ccc(OC)c(NC(=O)C2CC(=O)N(Cc3ccccc3)C2)c1` (stereo not drawn), the “activation” value was 1.69% (inactive). Consider `O=C1/C(=C/c2ccc(O)c(O)c2)Oc2cc(O)ccc21`, for which the “activation” value was 1.85% (inactive). Take `CC(C)n1c(SCC(=O)N2CCN(C(=O)c3ccco3)CC2)nc2c1c(=O)n(C)c(=O)n2C`: the Potency was 6.9 µM (active). For the compound `O=C(Nc1ccccc1C(=O)NCc1ccco1)c1ccccc1`, the “activation” value is 7.28% [at 125 µM] (inactive).

As for `COC(=O)[C@@H]1C[C@@]2(O)[C@H](O)[C@H](O)[C@H](O)C[C@H]2N1Cc1cc(F)ccc1F`, the “activation” value is 3.47% (inactive). For `Cn1c(=O)c2sccc2n2c(CCCC(=O)NCc3ccco3)nnc12`, the Potency is 34.6 µM (active). For `CN(C)S(=O)(=O)c1ccc(C(=O)OCC(=O)Nc2cccnc2Cl)cc1`, the Potency is 19.4 µM (active). Turning to `CCN(CC)CCCN1C=C2C(=O)C(C)(OC(=O)C3CCCC3)C(=O)C=C2C=C1c1ccsc1` (stereo not drawn), the “activation” value is -4.45% (inactive).

Source of the values: PubChem BioAssay AID492949 (National Center for Advancing Translational Sciences (NCATS), 2010).
